According to PubChem BioAssay (EPA / NIEHS):
Some structures have more than one record in an assay (separate samples or runs), and their calls can disagree. Active and inactive are the calls of the source. The calls were made as follows: active = hit-call score of the fitted dose curve at least 0.9, where 1 is the maximum; inactive = score below 0.9.

Columns and labels:
[1] = target: Myc proto-oncogene protein (Homo sapiens) (UniProt P01106); test: ATG_Myc_CIS: Attagene CIS-FACTORIAL HepG2 Assay for human Myelocytomatosis (Myc) Proto-Oncogene Transcription Factor (AID 2282990); settings: HepG2, Attagene cis-reporter transcription factor activity; actives raise or lower the signal
Sequence of Myc proto-oncogene protein (Homo sapiens) (P01106 whole entry, looked up, the tested form may be a part): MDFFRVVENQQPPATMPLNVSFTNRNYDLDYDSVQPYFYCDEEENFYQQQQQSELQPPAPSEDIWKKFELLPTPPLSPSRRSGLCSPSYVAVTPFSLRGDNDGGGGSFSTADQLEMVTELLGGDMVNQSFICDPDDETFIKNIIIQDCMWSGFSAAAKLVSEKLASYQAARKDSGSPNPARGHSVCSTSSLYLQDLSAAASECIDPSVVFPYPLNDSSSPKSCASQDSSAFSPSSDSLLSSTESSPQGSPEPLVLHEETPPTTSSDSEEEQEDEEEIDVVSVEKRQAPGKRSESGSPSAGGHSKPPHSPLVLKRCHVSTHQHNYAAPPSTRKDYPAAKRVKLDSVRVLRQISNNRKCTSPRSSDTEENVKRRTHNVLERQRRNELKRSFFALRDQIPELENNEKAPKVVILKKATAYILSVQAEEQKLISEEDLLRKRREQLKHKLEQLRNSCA
Method in brief: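 After 24 h chemical treatment of HepG2 cells carrying multiplexed cis-regulated reporter constructs, reporter transcripts quantified by RT-PCR and capillary electrophoresis of fluorescent fragments. Gain or loss fitted against DMSO baseline.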

[2] = ATG_Oct_MLP_CIS: Attagene CIS-FACTORIAL HepG2 Assay for human Octamer-Binding Transcription Factor (Oct) (AID 2282993); settings: HepG2 Attagene cis-factorial Oct reporter, mRNA; actives raise or lower the signal
Method in brief: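 After 24 h compound exposure, transfected HepG2 cells were lysed for total RNA; reporter-specific cDNA was PCR-amplified, fluorescently labelled and sized by capillary electrophoresis. Bidirectional curve fitting used DMSO as baseline.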

[3] = target: Cellular tumor antigen p53 (Homo sapiens) (UniProt P04637); test: ATG_p53_CIS: Attagene CIS-FACTORIAL HepG2 Assay for human p53 Transcription Factor (AID 2282994); settings: HepG2 p53 cis-element reporter, Attagene mRNA; actives raise or lower the signal
Sequence of Cellular tumor antigen p53 (Homo sapiens) (P04637 whole entry, looked up): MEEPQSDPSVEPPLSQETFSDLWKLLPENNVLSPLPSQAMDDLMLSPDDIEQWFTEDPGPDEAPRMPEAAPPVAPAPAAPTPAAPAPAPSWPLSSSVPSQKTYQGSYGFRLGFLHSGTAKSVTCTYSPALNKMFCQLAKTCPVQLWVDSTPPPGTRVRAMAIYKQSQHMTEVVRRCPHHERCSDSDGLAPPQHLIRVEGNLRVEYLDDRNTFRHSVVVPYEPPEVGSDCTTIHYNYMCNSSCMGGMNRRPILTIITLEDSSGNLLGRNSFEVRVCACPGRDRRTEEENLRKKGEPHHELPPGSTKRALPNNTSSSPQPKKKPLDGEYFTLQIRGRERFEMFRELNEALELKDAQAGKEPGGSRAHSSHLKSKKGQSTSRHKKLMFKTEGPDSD
Method in brief: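 Read-out: reporter mRNA by RT-PCR plus capillary electrophoresis with fluorescence detection. Human HepG2 liver cells carried transfected multi-reporter cis-element constructs, dosed 24 h. Gain or loss of signal fitted bidirectionally against DMSO control.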

[4] = BSK_3C_TissueFactor: BioMAP Diversity Plus: 3C Assay for Tissue Factor Biomarker Activity (AID 2282997); settings: BioMAP 3C HUVEC, tissue factor biomarker readout; actives raise or lower the signal
Method in brief: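 Tissue Factor measured by ELISA, 24 h after treatment of primary HUVEC in the BioMAP 3C setting.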

[5] = BSK_3C_uPAR: BioMAP Diversity Plus: 3C Assay for Urokinase-type plasminogen activator receptor (uPAR) Biomarker Activity (AID 2282998); settings: BioMAP 3C HUVEC, uPAR biomarker ELISA; actives raise or lower the signal
Method in brief: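 Values derive from bidirectional curve fitting relative to DMSO, which served as baseline of activity. uPAR was measured by ELISA in human umbilical vein endothelial primary cultures 24 h after compound addition.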

[6] = BSK_4H_Eotaxin3: BioMAP Diversity Plus: 4H Assay for Eotaxin 3 Biomarker Activity (AID 2283000); settings: primary human endothelial cells (HUVEC); actives raise or lower the signal
Method in brief: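 Eotaxin-3 (CCL26) levels were measured by ELISA in HUVEC primary cultures 24 h post-dosing. Gain or loss of signal was fitted in both directions, with DMSO serving as baseline and negative control.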

[7] = ATG_NF_kB_CIS: Attagene CIS-FACTORIAL HepG2 Assay for human Nuclear Factor Kappa B (NF-kB) (AID 2282991); settings: HepG2 Attagene cis-factorial NF-kB reporter mRNA; actives raise or lower the signal
Method in brief: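 Measures mRNA induction of an NF-kB-responsive cis-element reporter in HepG2 cells transfected with multiple reporter units, sampled 24 h post-dosing; quantified by fluorescence after RT-PCR and capillary electrophoresis, fitted for activation or inhibition against DMSO.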

[8] = ATG_NRF2_ARE_CIS: Attagene CIS-FACTORIAL HepG2 Assay for human Nuclear Factor Erythroid 2 Related Factor 2 (NFR2) response to Antioxidant Response Elements (ARE) (AID 2282992); settings: HepG2 Attagene ARE/NRF2 reporter, transcription factor activity; actives raise or lower the signal;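 as to AC50: reporter mRNA level measured by RT-PCR and capillary electrophoresis fluorescence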
Method in brief: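 Readout: reporter mRNA quantified by RT-PCR plus FAM-labelled primer extension, HpaI digestion and capillary electrophoresis, 24 h after dosing transfected HepG2 cells. Gain or loss of signal is fitted bidirectionally against DMSO baseline.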

[9] = BSK_3C_VCAM1: BioMAP Diversity Plus: 3C Assay for Vascular cell adhesion molecule 1 (VCAM1) Biomarker Activity (AID 2282999); settings: BioMAP 3C HUVEC, VCAM1 ELISA, cytokine-stimulated; actives raise or lower the signal
Method in brief: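 Activity fitted in both directions relative to DMSO, with ELISA measurement of the surface marker on primary HUVEC (3C) at 24 h post-treatment; parallel SRB staining (0.1% SRB, TCA-fixed, 560 nm) flagged overt cytotoxicity.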

Measured: AC50

CS(=O)(=O)c1ccc([C@@H](CC2CCCC2)C(=O)Nc2cnccn2)cc1Cl
active: [1] 165 µM | [2] 122 µM
inactive: [3] | [4] | [5] | [6]

CCCCCCCCCCCC(=O)NCCCN(C)C
active: [2] 20.9 µM | [3] 20.2 µM
inactive: [1] | [7] | [8]

FC(OC(F)(F)C(F)(F)C(F)(F)F)C(F)(F)F (stereo not given)
inactive: [1] | [8] | [2] | [3]

CCN(CC)CC
inactive: [1] | [8] | [2] | [3]

Cc1cc(=O)oc2cc(O)ccc12
inactive: [1] | [7] | [8] | [2] | [3]

CC[N+](CC)(CC)Cc1ccccc1
not listed: [7] | [9]
inactive: all other assays above

CC1=NN(c2ccccc2)C(=O)C1
active: [4] 4.46 µM
not listed: [9]
inactive: all other assays above

NNC(=O)CCCCC(=O)NN
inactive: [1] | [8] | [2]

O=C(CCCN1CCC(O)(c2ccc(Cl)cc2)CC1)c1ccc(F)cc1
active: [2] 47.9 µM | [3] 46.2 µM | [4] 15.6 µM | [5] 20 µM
inactive: [1] | [6]

O=C(F)C(F)(F)C(F)(F)C(F)(F)C(=O)F
inactive: [1] | [7] | [8] | [2] | [3]

COCN(COC)c1nc(N(COC)COC)nc(N(COC)COC)n1
not listed: [7] | [9]
inactive: all other assays above

c1cc2cccc3c4cccc5cccc(c(c1)c23)c54
active: [8] 19.8 µM
inactive: [1] | [2] | [3]

O=C(c1ccccc1)c1ccccc1
inactive: [1] | [2] | [3] | [4] | [5] | [6]
active: [3] 168 µM

CCCCCCCCCCCCOS(=O)(=O)O
inactive: [4] | [5] | [9] | [6]

CCCCCCOC(=O)c1ccc(O)cc1
active: [1] 60.9 µM | [2] 57 µM | [3] 52.2 µM
inactive: [8]

Cc1[nH]nc2c1N=C(c1ccccc1Cl)c1cc([N+](=O)[O-])ccc1N2
inactive: [2]
active: [1] 0.353 µM | [8] 19.8 µM | [4] 3.97 µM | [5] 4.73 µM | [6] 1.4 µM

O=C(O)CCC(F)(F)C(F)(F)C(F)(F)C(F)(F)C(F)(F)F
not listed: [9]
inactive: all other assays above

CCCCCCCCCCCCOC(=O)c1cc(O)c(O)c(O)c1
inactive: [1] | [3]
active: [8] 2.95 µM | [2] 11.1 µM

NCc1cccc(CN)c1
inactive: [1] | [7] | [8] | [2] | [3]

Oc1cccc2c(O)cccc12
inactive: [1] | [2] | [3]
active: [8] 8.25 µM

COc1cccc(O)c1
not listed: [7] | [9]
inactive: all other assays above

CCCCN(C)C
inactive: [1] | [7] | [8] | [2] | [3]

O=C(Nc1ccc(Cl)c(Cl)c1)c1cc(Cl)cc(Cl)c1O
inactive: [1]
active: [8] 0.522 µM | [2] 1.11 µM | [3] 10.9 µM

FC(F)(F)C1(F)C(F)(F)C(F)(F)C(F)(F)C1(F)F
inactive: [1] | [7] | [8] | [2] | [3]

COC1=CC(=O)C[C@@H](C)[C@]12Oc1c(Cl)c(OC)cc(OC)c1C2=O
active: [7] 25.6 µM
not listed: [3] | [9]
inactive: all other assays above

Cc1ccccc1OCC(=O)O
inactive: [1] | [8] | [2]

COc1ccc(C#N)cc1
inactive: [1] | [7] | [8] | [2] | [3]

CC(C)(C)C1CCCCC1O (stereo not given)
inactive: [1] | [8] | [2] | [3]

CCCCc1oc2ccccc2c1C(=O)c1cc(I)c(OCCN(CC)CC)c(I)c1
inactive: [1] | [3]
active: [2] 27.3 µM | [4] 10.2 µM | [5] 6.63 µM | [6] 19.6 µM

CC1CCC(CO)CC1 (stereo not given)
inactive: [1] | [8] | [2]

CN(C)CCOC(c1ccccc1)c1ccccc1
inactive: [1] | [2] | [4] | [5] | [6]

CC(=O)Nc1ccc(O)cc1
not listed: [3] | [7] | [8]
inactive: all other assays above

CC(C)c1c(C(=O)Nc2ccccc2)c(-c2ccccc2)c(-c2ccc(F)cc2)n1CC[C@@H](O)C[C@@H](O)CC(=O)O
inactive: [1] | [2]

O=S(=O)(c1ccc(OCc2ccccc2)cc1)c1ccccc1O
inactive: [1] | [7]
active: [8] 8.89 µM | [2] 31.9 µM | [3] 33.4 µM

N=C(N)c1ccc(OCCCCCOc2ccc(C(=N)N)cc2)cc1
inactive: [1] | [4] | [9] | [6]
active: [8] 0.732 µM | [2] 34.4 µM | [5] 7.78 µM

Nc1ccc(O)c(C(=O)O)c1
inactive: [1] | [7] | [8] | [2] | [3]

O=C(O)CN(CCCN(CC(=O)O)CC(=O)O)CC(=O)O
active: [8] 6.54 µM
inactive: [1] | [7] | [2] | [3]

NNc1nc(-c2ccc([N+](=O)[O-])cc2)cs1
inactive: [1] | [7] | [2] | [3]
active: [8] 1.95 µM
